Data: PubChem BioAssay (NCATS)
Records with an inconclusive call do not appear. Active and inactive are the calls of the source. Calls follow the shape of the dose curve; as a rule, active = well fitted curve in the direction sought with a large enough effect; inconclusive = small, poorly fitted or top-dose-only effect, or another doubt; inactive = no such curve, though single readings can be large; an effect the other way counts as inactive or inconclusive.

Legend:
NIH3T3 [1] = assay: Cytotoxic Profiling of Annotated Libraries Using Quantitative High-Throughput Screening (AID 1296008); details: Five cell lines viability, CellTiter-Glo ATP luminescence, 48-72 h; max response: hits give low values; also: nearly all actives have a fitted effect of over 60% in size
Procedure, shortened: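 Cells exposed to compounds for 48 or 72 hr at 37 degrees Celsius. Viability read as ATP-coupled luminescence with CellTiter-Glo after 10 min at room temperature.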

MCC-13 = assay: qHTS assay to identify novel small-molecules to repurpose for Merkel cell carcinoma treatment (AID 1296009); details: MCC and control cell lines, CellTiter-Glo viability, 72 h; series mostly up to 46 µM; also: nearly all actives have a fitted effect of over 60% in size
Procedure, shortened: (§1)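 Cells were treated for 72 hr at 37 degree celsius with compounds in 8- or 11-point dose response. Viability was read by CellTiter-Glo luminescence, normalized to no-cell (cytotoxicity) and DMSO controls.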

MKL-1 = assay: as above; details: MCC and control cell lines, CellTiter-Glo viability, 72 h; series mostly up to 46 µM
Procedure, shortened: as §1

MKL-2 = assay: as above; details: MCC and control cell lines, CellTiter-Glo viability, 72 h; series mostly up to 46 µM
Procedure, shortened: as §1

UISO = assay: as above; details: MCC and control cell lines, CellTiter-Glo viability, 72 h; series mostly up to 46 µM
Procedure, shortened: as §1

WaGa = assay: as above; details: MCC and control cell lines, CellTiter-Glo viability, 72 h; series mostly up to 46 µM
Procedure, shortened: as §1

C33A = assay: Primary qHTS to identify gynecologic anti-cancer compounds using libraries of approved drugs and bioactive compounds (AID 1345084); details: Gynecologic cancer cell panel viability, ATPlite luminescence, 48 h; series mostly up to 57.5 µM; also: nearly all actives have a fitted effect of over 55% in size
Procedure, shortened: (§2)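 ATP-based viability (ATPlite), 1,000 cells/well, 16 h pre-incubation, 48 h compound at 37 C, 5% CO2, 15 min RT before read.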

CAOV3 = assay: as above; details: Gynecologic cancer cell panel viability, ATPlite luminescence, 48 h; series mostly up to 57.5 µM
Procedure, shortened: as §2

CASKI = assay: as above; details: Gynecologic cancer cell panel viability, ATPlite luminescence, 48 h; series mostly up to 57.5 µM
Procedure, shortened: as §2

HeLa = assay: as above; details: Gynecologic cancer cell panel viability, ATPlite luminescence, 48 h; series mostly up to 57.5 µM
Procedure, shortened: as §2

Hek293T [2] = assay: as above; details: Gynecologic cancer cell panel viability, ATPlite luminescence, 48 h, control line for the selectivity index; series mostly up to 57.5 µM
Procedure, shortened: as §2

PA-1 = assay: as above; details: Gynecologic cancer cell panel viability, ATPlite luminescence, 48 h; series mostly up to 57.5 µM
Procedure, shortened: as §2

HEK293T [3] = assay: qHTS assay to identify novel small-molecules to repurpose for Merkel cell carcinoma treatment (AID 1296009); details: MCC and control cell lines, CellTiter-Glo viability, 72 h; at 44.8 µM (top of the series) unless noted; also: nearly all actives have a fitted effect of over 60% in size
Procedure, shortened: as §1

Es-2 = assay: Primary qHTS to identify gynecologic anti-cancer compounds using libraries of approved drugs and bioactive compounds (AID 1345084); details: Gynecologic cancer cell panel viability, ATPlite luminescence, 48 h; series mostly up to 57.5 µM; also: nearly all actives have a fitted effect of over 55% in size
Procedure, shortened: as §2

JEG-3 = assay: as above; details: Gynecologic cancer cell panel viability, ATPlite luminescence, 48 h; series mostly up to 57.5 µM
Procedure, shortened: as §2

OV90 = assay: as above; details: Gynecologic cancer cell panel viability, ATPlite luminescence, 48 h; series mostly up to 57.5 µM
Procedure, shortened: as §2

SKOV3 = assay: as above; details: Gynecologic cancer cell panel viability, ATPlite luminescence, 48 h; series mostly up to 57.5 µM
Procedure, shortened: as §2

MCC-26 = assay: qHTS assay to identify novel small-molecules to repurpose for Merkel cell carcinoma treatment (AID 1296009); details: MCC and control cell lines, CellTiter-Glo viability, 72 h; series mostly up to 46 µM; also: nearly all actives have a fitted effect of over 60% in size
Procedure, shortened: as §1

HACAT = assay: as above; details: MCC and control cell lines, CellTiter-Glo viability, 72 h; at 44.8 µM (top of the series) unless noted
Procedure, shortened: as §1

NIH3T3 [4] = assay: as above; details: MCC and control cell lines, CellTiter-Glo viability, 72 h; at 44.8 µM (top of the series) unless noted
Procedure, shortened: as §1
% is scaled to controls: 0 for no effect and ±100 for the full control effect; potency is read from the fitted curve at half-maximal effect.

C/C(=N\O)c1ccc(OCC(=O)N2CCCCC2)cc1
inactive: max response (NIH3T3 [1]) -0.0363% | Potency (MCC-13) | Potency (MKL-1) | Potency (MKL-2) | Potency (UISO) | Potency (WaGa) | Potency (C33A) | Potency (CAOV3) | Potency (CASKI) | Potency (HeLa) | Potency (Hek293T [2]) | Potency (PA-1)

N=C1N=C(N)c2cc3ccccc3cc21
active: Potency (NIH3T3 [1]) 10.9 µM | Potency (MCC-13) 43.3 µM | Potency (MKL-1) 38.6 µM | Potency (MKL-2) 24.3 µM | Potency (UISO) 24.3 µM | Potency (CASKI) 31.6 µM | Potency (Hek293T [2]) 39.8 µM | Potency (PA-1) 35.5 µM

CCNC(=O)[C@H]1O[C@@H](n2cnc3c(N)nc(NCCc4ccc(CCC(=O)O)cc4)nc32)[C@H](O)[C@@H]1O
inactive: max response (NIH3T3 [1]) -6.33% | outcome (HEK293T [3]) | Potency (C33A) | Potency (CASKI) | Potency (Es-2) | Potency (HeLa) | Potency (Hek293T [2]) | Potency (JEG-3) | Potency (OV90) | Potency (PA-1) | Potency (SKOV3)

Nc1cc(-c2ccncc2)c[nH]c1=O
inactive: max response (NIH3T3 [1]) -0.0001% | Potency (MCC-13) | Potency (MCC-26) | Potency (MKL-1) | Potency (UISO) | Potency (WaGa) | Potency (C33A) | Potency (CAOV3) | Potency (CASKI) | Potency (Es-2) | Potency (HeLa) | Potency (Hek293T [2]) | Potency (JEG-3) | Potency (OV90) | Potency (PA-1)

CCCCCCCCCCCCOCCO
inactive: max response (NIH3T3 [1]) 1.59% | Potency (MCC-13) | Potency (MCC-26) | Potency (MKL-1) | Potency (MKL-2) | Potency (UISO) | Potency (WaGa) | Potency (C33A) | Potency (CAOV3) | Potency (CASKI) | Potency (Es-2) | Potency (HeLa) | Potency (Hek293T [2]) | Potency (JEG-3) | Potency (OV90) | Potency (PA-1) | Potency (SKOV3)

O=C(O)/C=C\C(=O)O
inactive: Potency (MCC-13) | Potency (MCC-26) | Potency (MKL-1) | Potency (MKL-2) | Potency (UISO) | Potency (WaGa) | Potency (C33A) | Potency (CAOV3) | Potency (CASKI) | Potency (Es-2) | Potency (HeLa) | Potency (Hek293T [2]) | Potency (JEG-3) | Potency (OV90) | Potency (PA-1) | Potency (SKOV3)

CCN(CC)CCCCNc1ncc2cc(-c3c(Cl)cccc3Cl)c(NC(=O)NC(C)(C)C)nc2n1
inactive: Potency (JEG-3)
active: Potency (NIH3T3 [1]) 1.16 µM | Potency (OV90) 7.94 µM | Potency (PA-1) 0.631 µM

O=C(Nc1ccc2c(c1)CCN(Cc1ncn[nH]1)C2)c1ccccc1-c1ccc(C(F)(F)F)cc1
inactive: Potency (CAOV3) | Potency (CASKI) | Potency (Es-2) | Potency (HeLa) | Potency (Hek293T [2]) | Potency (JEG-3) | Potency (OV90) | Potency (PA-1)

CC1(C)S[C@@H]2[C@H](NC(=O)[C@H](N)c3ccccc3)C(=O)N2[C@H]1C(=O)O
inactive: outcome (HACAT) | Potency (MCC-13) | Potency (MCC-26) | Potency (MKL-1) | Potency (MKL-2) | Potency (UISO) | Potency (WaGa) | Potency (C33A) | Potency (CAOV3) | Potency (CASKI) | Potency (Es-2) | Potency (HeLa) | Potency (Hek293T [2]) | Potency (JEG-3) | Potency (OV90) | Potency (PA-1) | Potency (SKOV3)

Clc1ccccc1-c1nc(-c2ccncc2)no1
inactive: outcome (HACAT) | Potency (MCC-13) | Potency (MCC-26) | Potency (MKL-1) | Potency (MKL-2) | Potency (UISO) | Potency (WaGa) | Potency (C33A) | Potency (CAOV3)
active: Potency (HeLa) 28.2 µM | Potency (SKOV3) 22.4 µM

O=c1cc(-c2ccccc2)oc2ccccc12
active: Potency (HeLa) 15.8 µM | Potency (SKOV3) 31.6 µM
inactive: Potency (MCC-13) | Potency (MKL-1)

O=[N+]([O-])c1ccc(CNc2nc(NCc3cccc(C(F)(F)F)c3)nc3nc[nH]c23)cc1
inactive: outcome (NIH3T3 [1]) | outcome (NIH3T3 [4]) | Potency (C33A) | Potency (CAOV3) | Potency (CASKI) | Potency (Es-2) | Potency (HeLa) | Potency (Hek293T [2]) | Potency (JEG-3) | Potency (PA-1) | Potency (SKOV3)

CCCCN(CC)c1nc(C)nc2c1c(C)cn2-c1c(C)cc(C)cc1C
inactive: max response (NIH3T3 [1]) -2.65% | Potency (C33A) | Potency (CASKI) | Potency (Es-2) | Potency (HeLa) | Potency (Hek293T [2]) | Potency (JEG-3) | Potency (OV90) | Potency (PA-1)
